Our source for the Inhibition values is ChEMBL document CHEMBL4513158, “CO-ADD screening of RKDF (India) compounds”.

One assay concerns Klebsiella pneumoniae. The settings on record: Concentration 32 ug.mL-1; ASSAY_TEST Inhibition of Bacterial Growth; detection method Absorption (OD600); MEDIA CAMHB; plate type 384well; NBS; CORNING #3640; time 18 hr.
Another assay has as its system Candida albicans. The settings on record: 32 ug/mL.
Another assay relates to Cryptococcus neoformans. The note with it: Concentration 32 ug.mL-1; ASSAY_TEST Inhibition of Fungal Growth; detection method Resazurin; Absorption (OD600-OD570); plate type 384well; NBS; CORNING #3640.

Structures are written as SMILES. Potency and affinity values are given separately.

As to `C=C[C@H]1[C@H](O[C@@H]2O[C@H](CO)[C@@H](O)[C@H](O)[C@H]2O)OC=C2C(=O)OCC[C@]21O` [SWERTIAMARIN], the Inhibition in the assay with Klebsiella pneumoniae was 13.48%; in the assay with Candida albicans, 14.2%; with Cryptococcus neoformans, 102.17%.
`CN(C)C(=N)NC(=N)N.Cl` [METFORMIN HYDROCHLORIDE]: the Inhibition is 14.76% in the assay on Klebsiella pneumoniae, 99% in the assay on Candida albicans and 90.72% in the assay with Cryptococcus neoformans.
